From the supplement of paper PMC11732987, “Enantioselective OTUD7B fragment discovery through chemoproteomics screening and high-throughput optimisation” (Communications Chemistry, 2025)

What was measured:
Assay in all cases: log2 ratio of Biotin-Ahx-Ub-VS probe labelling (fragment/DMSO); higher = less target engagement (more negative = stronger competition), active = hit call of the paper (q ≤ 0.05, log2 ratio ≤ -1)
Conditions in all cases: compound concentration: 200 uM; treatment time: 3 h
USP9X = USP9X (UniProt Q93008)
Outline: (§1)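 HEK293T lysate (495 µg per sample, in Tris/CHAPS/IGEPAL buffer with protease inhibitors) was treated in triplicate with fragment at 200 µM or with DMSO for 3 h. It was then treated with Biotin-Ahx-Ub-VS (0.5 µM final) for 1 h. Labelled DUBs were NeutrAvidin-enriched, digested with LysC and trypsin, and run by diaPASEF LC-MS/MS. Spectronaut label-free quantities were global-median-normalised. Values are average log2 ratios fragment/DMSO by unpaired t-test, using proteins with ≥2 unique peptides.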

UniProt O00487 = biological target: UniProt O00487
Outline: as §1

UniProt O00507 = biological target: UniProt O00507
Outline: as §1

UniProt P51784 = biological target: UniProt P51784
Outline: as §1

UniProt Q5T2D3 = biological target: T1, UniProt Q5T2D3
T1 sequence (whole entry): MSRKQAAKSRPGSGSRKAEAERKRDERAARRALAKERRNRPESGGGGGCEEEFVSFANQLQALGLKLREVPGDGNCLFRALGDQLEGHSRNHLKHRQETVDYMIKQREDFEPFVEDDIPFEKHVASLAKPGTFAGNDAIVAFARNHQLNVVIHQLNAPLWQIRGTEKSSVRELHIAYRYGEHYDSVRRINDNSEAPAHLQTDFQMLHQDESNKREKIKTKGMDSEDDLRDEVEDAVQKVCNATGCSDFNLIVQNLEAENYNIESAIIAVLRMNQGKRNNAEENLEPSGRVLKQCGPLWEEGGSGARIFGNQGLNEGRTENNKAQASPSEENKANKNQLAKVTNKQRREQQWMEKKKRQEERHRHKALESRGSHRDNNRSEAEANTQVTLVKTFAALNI
Outline: as §1

UniProt Q8TE49 = biological target: T2, UniProt Q8TE49
T2 sequence (whole entry): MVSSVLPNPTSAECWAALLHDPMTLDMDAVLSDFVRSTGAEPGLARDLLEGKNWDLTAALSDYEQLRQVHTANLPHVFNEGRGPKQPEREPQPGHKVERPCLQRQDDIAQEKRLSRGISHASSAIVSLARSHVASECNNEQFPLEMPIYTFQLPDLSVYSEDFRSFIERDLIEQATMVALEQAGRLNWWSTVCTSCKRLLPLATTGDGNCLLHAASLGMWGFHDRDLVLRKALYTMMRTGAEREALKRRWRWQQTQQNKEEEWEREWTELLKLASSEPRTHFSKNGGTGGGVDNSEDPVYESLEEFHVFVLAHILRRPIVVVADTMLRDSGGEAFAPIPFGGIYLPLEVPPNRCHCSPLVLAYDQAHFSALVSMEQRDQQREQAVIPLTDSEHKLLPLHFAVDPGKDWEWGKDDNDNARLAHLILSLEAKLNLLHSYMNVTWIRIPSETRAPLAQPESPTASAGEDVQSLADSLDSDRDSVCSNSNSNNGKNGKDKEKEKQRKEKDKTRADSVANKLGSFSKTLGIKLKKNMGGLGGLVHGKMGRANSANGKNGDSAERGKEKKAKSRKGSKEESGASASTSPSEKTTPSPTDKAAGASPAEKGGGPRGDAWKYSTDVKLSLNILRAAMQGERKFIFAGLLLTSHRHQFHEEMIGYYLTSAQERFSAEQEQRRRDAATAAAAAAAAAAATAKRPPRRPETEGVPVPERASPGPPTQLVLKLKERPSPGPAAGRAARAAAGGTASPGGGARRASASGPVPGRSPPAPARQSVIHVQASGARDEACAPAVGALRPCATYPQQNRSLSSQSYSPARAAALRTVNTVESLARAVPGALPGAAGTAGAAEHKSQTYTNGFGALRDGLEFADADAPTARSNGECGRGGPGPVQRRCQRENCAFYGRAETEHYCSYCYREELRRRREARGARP
Outline: as §1

UniProt Q9P2H5 = biological target: T3, UniProt Q9P2H5
T3 sequence (whole entry): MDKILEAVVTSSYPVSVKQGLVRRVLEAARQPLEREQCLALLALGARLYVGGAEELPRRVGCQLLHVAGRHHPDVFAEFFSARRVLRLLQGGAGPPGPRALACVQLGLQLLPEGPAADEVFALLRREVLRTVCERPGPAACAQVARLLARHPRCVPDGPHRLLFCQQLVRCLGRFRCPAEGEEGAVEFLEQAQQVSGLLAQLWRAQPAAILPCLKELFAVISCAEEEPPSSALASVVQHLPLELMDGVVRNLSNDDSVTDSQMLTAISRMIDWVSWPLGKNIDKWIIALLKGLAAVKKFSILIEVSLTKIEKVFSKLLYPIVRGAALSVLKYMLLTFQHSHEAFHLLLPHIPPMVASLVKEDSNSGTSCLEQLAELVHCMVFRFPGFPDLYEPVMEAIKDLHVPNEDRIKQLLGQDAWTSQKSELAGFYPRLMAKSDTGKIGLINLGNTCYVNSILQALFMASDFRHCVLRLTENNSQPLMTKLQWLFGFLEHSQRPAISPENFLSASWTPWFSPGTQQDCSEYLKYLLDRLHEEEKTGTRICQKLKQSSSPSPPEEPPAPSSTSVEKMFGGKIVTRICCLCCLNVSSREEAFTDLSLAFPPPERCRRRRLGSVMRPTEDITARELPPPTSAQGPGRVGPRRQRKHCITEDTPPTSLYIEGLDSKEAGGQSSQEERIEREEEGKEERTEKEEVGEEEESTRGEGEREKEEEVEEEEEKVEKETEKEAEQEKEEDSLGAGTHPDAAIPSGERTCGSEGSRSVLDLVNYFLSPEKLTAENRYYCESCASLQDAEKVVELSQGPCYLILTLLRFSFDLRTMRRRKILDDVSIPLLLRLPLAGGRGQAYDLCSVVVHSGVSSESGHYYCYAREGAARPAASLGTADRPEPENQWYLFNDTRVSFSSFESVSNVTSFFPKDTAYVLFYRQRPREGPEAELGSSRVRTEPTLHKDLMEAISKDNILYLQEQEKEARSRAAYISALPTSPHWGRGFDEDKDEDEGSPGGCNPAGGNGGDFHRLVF
Outline: as §1

UniProt Q9UGI0 = biological target: T4, UniProt Q9UGI0
T4 sequence (whole entry): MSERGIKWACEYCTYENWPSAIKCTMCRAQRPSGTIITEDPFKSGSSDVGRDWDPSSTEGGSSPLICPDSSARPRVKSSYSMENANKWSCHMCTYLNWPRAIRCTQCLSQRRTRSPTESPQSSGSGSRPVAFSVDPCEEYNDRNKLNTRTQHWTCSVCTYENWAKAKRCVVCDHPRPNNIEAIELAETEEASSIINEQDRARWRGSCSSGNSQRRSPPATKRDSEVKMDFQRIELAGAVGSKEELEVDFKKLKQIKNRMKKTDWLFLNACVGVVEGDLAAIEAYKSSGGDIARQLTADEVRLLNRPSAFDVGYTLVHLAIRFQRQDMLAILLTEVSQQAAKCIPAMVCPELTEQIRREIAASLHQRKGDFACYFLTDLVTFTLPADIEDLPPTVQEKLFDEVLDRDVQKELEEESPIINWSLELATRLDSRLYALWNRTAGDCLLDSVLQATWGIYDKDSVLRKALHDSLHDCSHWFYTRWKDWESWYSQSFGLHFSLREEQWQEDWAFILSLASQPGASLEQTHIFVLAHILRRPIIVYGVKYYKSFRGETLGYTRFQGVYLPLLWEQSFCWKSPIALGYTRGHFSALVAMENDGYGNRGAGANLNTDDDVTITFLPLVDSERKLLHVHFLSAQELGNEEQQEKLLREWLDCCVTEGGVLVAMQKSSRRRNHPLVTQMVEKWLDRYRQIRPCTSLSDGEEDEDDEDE
Outline: as §1

YOD1 = biological target: T5, YOD1 (UniProt Q5VVQ6)
T5 sequence (whole entry): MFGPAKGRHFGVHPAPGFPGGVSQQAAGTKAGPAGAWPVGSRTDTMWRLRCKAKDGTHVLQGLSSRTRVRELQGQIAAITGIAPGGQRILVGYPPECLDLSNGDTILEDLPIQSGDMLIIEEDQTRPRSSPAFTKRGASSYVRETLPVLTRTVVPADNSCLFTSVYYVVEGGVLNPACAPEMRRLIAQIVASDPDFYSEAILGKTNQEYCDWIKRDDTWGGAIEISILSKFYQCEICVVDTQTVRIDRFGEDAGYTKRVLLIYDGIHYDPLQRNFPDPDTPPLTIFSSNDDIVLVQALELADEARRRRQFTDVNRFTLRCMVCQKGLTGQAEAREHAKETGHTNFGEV
Outline: as §1

Measured: log2 ratio of Biotin-Ahx-Ub-VS probe labelling

UniProt P51784, sequence (P51784 whole entry): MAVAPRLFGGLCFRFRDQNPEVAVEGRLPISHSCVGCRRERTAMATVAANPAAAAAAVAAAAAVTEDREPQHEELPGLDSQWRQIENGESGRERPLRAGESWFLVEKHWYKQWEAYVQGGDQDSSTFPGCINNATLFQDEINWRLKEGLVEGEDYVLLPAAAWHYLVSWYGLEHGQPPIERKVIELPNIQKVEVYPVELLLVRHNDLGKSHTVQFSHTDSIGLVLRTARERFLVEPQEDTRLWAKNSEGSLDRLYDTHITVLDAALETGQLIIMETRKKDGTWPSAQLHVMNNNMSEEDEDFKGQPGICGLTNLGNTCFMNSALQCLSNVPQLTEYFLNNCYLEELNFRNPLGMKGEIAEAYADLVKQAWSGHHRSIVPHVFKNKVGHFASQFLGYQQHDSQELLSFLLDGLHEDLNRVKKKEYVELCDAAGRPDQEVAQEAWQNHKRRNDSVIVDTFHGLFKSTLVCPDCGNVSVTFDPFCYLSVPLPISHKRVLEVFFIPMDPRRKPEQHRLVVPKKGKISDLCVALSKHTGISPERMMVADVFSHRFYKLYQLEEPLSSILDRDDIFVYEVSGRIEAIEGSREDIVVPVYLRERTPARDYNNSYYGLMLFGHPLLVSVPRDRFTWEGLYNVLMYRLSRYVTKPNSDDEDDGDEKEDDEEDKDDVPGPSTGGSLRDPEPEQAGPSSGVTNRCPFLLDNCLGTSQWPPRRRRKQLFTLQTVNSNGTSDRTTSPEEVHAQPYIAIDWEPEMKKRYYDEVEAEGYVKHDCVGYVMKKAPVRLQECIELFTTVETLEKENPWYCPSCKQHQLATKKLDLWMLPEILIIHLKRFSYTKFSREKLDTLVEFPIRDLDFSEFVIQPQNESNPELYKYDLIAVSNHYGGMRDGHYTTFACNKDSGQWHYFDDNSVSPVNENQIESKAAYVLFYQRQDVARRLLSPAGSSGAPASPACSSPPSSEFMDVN
UniProt O00507, sequence (O00507 whole entry): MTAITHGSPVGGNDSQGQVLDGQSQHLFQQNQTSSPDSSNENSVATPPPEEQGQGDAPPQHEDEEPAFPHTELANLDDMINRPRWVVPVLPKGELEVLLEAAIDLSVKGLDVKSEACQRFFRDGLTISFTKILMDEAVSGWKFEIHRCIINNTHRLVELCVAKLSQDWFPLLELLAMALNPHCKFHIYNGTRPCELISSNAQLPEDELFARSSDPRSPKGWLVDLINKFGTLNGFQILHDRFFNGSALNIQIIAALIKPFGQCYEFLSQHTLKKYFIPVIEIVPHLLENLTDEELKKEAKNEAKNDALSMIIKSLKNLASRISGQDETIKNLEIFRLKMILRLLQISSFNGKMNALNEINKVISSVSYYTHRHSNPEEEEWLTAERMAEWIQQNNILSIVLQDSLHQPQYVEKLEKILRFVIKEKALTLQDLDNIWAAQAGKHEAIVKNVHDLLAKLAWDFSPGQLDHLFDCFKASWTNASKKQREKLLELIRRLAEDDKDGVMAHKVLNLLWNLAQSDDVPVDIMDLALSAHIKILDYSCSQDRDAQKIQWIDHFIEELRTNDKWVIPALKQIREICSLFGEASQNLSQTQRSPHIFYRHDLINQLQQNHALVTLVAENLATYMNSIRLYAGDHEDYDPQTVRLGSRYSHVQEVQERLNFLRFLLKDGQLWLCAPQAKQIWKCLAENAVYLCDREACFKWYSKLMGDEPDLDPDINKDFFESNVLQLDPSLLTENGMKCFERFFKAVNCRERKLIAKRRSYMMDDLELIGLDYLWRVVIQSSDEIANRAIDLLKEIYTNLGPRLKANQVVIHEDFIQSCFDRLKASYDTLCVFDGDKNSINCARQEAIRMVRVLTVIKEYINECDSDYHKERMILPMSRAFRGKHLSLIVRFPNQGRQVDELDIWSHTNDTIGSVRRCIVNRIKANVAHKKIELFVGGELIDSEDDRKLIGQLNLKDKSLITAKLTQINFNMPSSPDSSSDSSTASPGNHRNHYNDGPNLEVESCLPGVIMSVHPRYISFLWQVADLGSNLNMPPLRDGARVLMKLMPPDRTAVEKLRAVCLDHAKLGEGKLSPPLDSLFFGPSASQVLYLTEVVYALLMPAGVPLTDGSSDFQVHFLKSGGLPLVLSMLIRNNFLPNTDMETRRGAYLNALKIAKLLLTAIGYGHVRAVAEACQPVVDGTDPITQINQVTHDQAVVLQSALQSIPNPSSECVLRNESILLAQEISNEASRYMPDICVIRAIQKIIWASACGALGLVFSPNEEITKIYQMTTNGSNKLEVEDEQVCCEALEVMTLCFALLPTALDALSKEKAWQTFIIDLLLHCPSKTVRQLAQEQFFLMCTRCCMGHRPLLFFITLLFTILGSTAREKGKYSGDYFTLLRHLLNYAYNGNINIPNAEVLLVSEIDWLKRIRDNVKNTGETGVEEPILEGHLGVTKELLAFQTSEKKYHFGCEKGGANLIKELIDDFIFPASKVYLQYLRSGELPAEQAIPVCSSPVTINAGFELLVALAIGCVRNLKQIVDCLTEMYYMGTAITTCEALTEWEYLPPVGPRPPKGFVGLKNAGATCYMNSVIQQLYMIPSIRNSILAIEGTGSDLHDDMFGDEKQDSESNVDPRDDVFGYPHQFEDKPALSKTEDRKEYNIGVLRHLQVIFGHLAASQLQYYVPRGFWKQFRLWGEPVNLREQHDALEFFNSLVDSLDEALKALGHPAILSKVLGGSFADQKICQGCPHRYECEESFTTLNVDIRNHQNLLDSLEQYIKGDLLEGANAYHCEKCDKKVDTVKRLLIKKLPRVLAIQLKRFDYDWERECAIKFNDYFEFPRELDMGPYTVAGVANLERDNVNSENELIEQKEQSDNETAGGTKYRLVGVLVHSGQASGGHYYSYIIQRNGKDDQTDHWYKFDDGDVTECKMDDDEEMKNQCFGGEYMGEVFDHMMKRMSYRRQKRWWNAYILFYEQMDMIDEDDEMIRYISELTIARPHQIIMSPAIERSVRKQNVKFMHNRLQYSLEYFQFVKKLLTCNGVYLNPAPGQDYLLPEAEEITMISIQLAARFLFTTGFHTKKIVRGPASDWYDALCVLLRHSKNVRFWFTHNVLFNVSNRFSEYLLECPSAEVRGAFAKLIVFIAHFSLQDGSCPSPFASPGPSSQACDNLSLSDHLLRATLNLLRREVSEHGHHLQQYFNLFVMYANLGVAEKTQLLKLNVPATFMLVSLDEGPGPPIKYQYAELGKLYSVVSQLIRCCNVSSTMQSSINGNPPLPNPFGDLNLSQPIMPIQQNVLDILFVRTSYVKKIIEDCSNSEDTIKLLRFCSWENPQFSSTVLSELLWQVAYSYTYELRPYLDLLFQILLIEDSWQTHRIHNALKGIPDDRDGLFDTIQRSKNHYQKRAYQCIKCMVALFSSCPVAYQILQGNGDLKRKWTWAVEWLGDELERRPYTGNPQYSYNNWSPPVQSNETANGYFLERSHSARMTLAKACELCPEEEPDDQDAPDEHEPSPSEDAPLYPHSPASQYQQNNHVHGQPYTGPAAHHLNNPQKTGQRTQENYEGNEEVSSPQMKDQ
UniProt O00487, sequence (O00487 whole entry): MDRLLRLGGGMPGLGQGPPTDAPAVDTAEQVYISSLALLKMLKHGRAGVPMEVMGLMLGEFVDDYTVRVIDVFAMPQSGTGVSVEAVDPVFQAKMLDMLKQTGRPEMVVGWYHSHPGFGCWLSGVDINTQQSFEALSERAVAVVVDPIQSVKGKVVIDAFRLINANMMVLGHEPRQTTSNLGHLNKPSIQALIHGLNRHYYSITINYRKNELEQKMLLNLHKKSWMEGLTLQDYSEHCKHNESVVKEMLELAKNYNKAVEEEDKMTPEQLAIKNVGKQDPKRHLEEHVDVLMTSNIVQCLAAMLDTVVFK

Cl.O=C(CCl)N1CCC(Cc2nccs2)C1 (centres undefined)
inactive: USP9X -0.186 | UniProt O00487 -0.1 | UniProt O00507 -0.185 | UniProt P51784 0.0118 | UniProt Q5T2D3 -0.239 | UniProt Q8TE49 -0.308 | UniProt Q9P2H5 -0.239 | UniProt Q9UGI0 -0.507 | YOD1 -0.104
